# Laboratory results reported in PubChem BioAssay (NCI).
# The panel holds about 83,000 compounds, 20% with a hit somewhere; the sample as a whole holds those more often.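 Negative percent growth values reflect cell death: -40 means 40% of the cells present at the start died, and -100 means all died.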 Values without a mark were called inactive. Calls of active or inactive are those of the source. The calls were made as follows: active = growth percent below 10; inactive = the rest.
# System: HL-60(TB) leukemia
# Assay: NCI-60 one-dose screen, 48 h (100 = growth as untreated, 0 = no growth, -100 = all killed)
# Settings: 10 µM unless noted
row,SMILES,growth
1,COc1ccc(Cl)cc1Nc1nc(C(F)(F)F)ccc1C(=O)N/N=C/c1ccc(Cl)cc1,9.34% (active)
2,CCCCN(CCCC)CCC(C)(O)c1cc2ccccc2c2ccccc12 (centres undefined),83.7%
3,C=C1c2c(C)nn(-c3ccc(C#CCOC4OC(CO)C(O)C(O)C4O)cc3)c2N(C)C23C[C@H]1C1(C)c4c(C)nn(-c5ccc(C#CCOC6OC(CO)C(O)C(O)C6O)cc5)c4N(C)C(C)(C[C@H]12)C3 (some centres undefined),-22.8% (active)
4,COc1cc(/C=C2\C=C(c3ccc(F)cc3)N(Cc3ccccc3)C2=O)cc(OC)c1OC,75.9%
5,Nc1c(C(=O)Nc2cccc3ncccc23)sc2nc3c(cc12)C(=O)CCC3,32.8%
6,O=C(CNc1nc2ccccc2s1)Nc1ccc(-c2nc3ccccc3s2)cc1,99.1%
7,COC(=O)c1oc2c(C(C)=O)c(OCCN3CCCCC3)ccc2c1C,110%
8,C[C@H](Oc1cc(-c2cnn(C3CCNCC3)c2)cnc1N)c1c(Cl)ccc(F)c1Cl,58.3%
9,COc1ccc(CNc2c3ccccc3nc3ccccc23)cc1OC,12.7%
10,Cn1c(=O)c2[nH]c(SCC(=O)Nc3ccc(C(=O)/C=C/c4ccccc4Cl)cc3)nc2n(C)c1=O,98.6%
11,COC(=O)c1nc(-c2ccccc2)oc1S(=O)(=O)NCC(c1ccc(Cl)cc1)N1CCOCC1 (centres undefined),4.12% (active)
12,CCOC(=O)CSc1nc2sc3c(c2c(=O)n1-c1ccccc1)CCCCC3,109%
13,COc1ccc(Cn2cc3c(c2-c2ccccc2)CCc2cnoc2-3)cc1OC,7.72% (active)
14,ClCCOCCn1cnc2c(Cl)nc(Cl)nc21,40.9%
15,Cc1nc2sc(C(=O)Nc3cccc(Cl)c3)c(N)c2cc1C(O)c1ccccc1 (centres undefined),-40.9% (active)
16,Cc1[nH]cnc1/C=C1\SC(N2CCCCC2)=NC1=O,96.4%
17,COc1ccc(NC(=O)[C@@H]2C[C@H]2c2ccccc2)c(C(N)=O)c1,93.9%
18,CCN1CCN(c2nc(NNC(=O)c3ccc(OC)cc3)nc(N3CCN(C(c4ccccc4)c4ccccc4)CC3)n2)CC1,18.7%
19,Brc1cccc(-c2nc(-c3ccc4c(c3)OCCO4)co2)c1,29.1% [25 µM]
20,Cc1nc2c(ccc3ccccc32)s1,84.2%
21,CCCc1cccc(CCC)c1NC(=O)Nc1cc(Cl)cc(Cl)c1,101%
22,c1ccc(Nc2ncc3c(n2)-c2cccn2CC3)cc1,107%

row,SMILES,growth
1,Cc1cc(=O)oc2cc(OCCn3c(C)nn(-c4ccc(Cl)cc4)c3=O)ccc12,-5.7% (active)
2,COc1ccc2nc(/C=C/c3ccc(N(C)C)cc3)sc2c1,51.1%
3,O=[N+]([O-])c1cccc(-c2nc3sccn3c2-c2ccnc(NCCCNS(=O)(=O)c3ccc(F)cc3)n2)c1,-12.9% (active)
4,C[C@@H]1N=C(c2ccc3ccccc3c2)Nc2nc3ccccn3c2C1=O,-6.75% (active)
5,Fc1cc(-c2nnc3sc(-c4ccc(Cl)cc4)nn23)c(Cl)cc1Cl,26.9%
6,CN1CCN(C(=S)S)CC1,111%
7,O=C(N/N=C/c1ccc(Cl)cc1)c1cc(-c2cc3ccccc3o2)nn1-c1ccccc1,117%
8,CN1CCN(c2ccc3c(c2)nc(NNC(=O)c2cnccn2)c2cccn23)CC1,-9.26% (active)
9,O=C1/C(=C\c2cn(-c3nc(N4CCOCC4)nc(N4CCOCC4)n3)c3ccccc23)c2ccccc2N1c1c(Cl)cccc1Cl,64.7%
10,O=C(Nc1ccc(-n2cc(-c3ccncc3)c(-c3ccc(O)c(Cl)c3)n2)cc1)c1cc(Cl)cc(Cl)c1,28.1%
11,O=C1CC(N2C(=O)/C(=C/C(Cl)=C\c3ccc([N+](=O)[O-])cc3)SC2=S)C(=O)N1c1ccc(O)cc1 (centres undefined),-18.7% (active)
12,COc1ccc(N=c2nc3sc4cc(Cl)ccc4n3c(N)c2C#N)cc1,119%
13,c1ccc2c(c1)OC1OC2Oc2ccccc21,80%
14,COCCOCCOCc1n(Cc2ccc3ccccc3n2)c2ccccc2[n+]1Cc1ccc2ccccc2c1,-68% (active)
15,CN=C(N)N/N=C(\C)c1ccc2c(c1)Cc1cc(/C(C)=N/NC(N)=NC)ccc1-2,-23.2% (active)
16,O=C(Nc1cc(Cl)ccc1O)c1cccc(Nc2ccnc(C(F)(F)F)c2)c1,-18% (active)
17,COc1cc(-c2cc(-c3nc4ccc(F)cc4[nH]3)[nH]n2)cc(OC)c1OC,-35% (active)
18,O=C1/C(=C/c2ccccc2)Oc2ccc(O)c(I)c21,95.4%
19,COC(=O)[C@H](C)NC(=O)[C@@H]1CCCN1C(=O)CNC(=O)[C@H](C)N,104%
20,Nc1c(C(=O)Nc2cccc3c2OCCO3)sc2nc3c(cc12)C(=O)CCC3,12.4%
21,O=S(=O)(O)c1ccc(O)c(C2CCCCC2)c1,131%
22,COc1cc(-c2nc(C(=O)Nc3ccc(C)cc3)nn2-c2ccc(F)c(F)c2)cc(OC)c1OC,100%
